# This is part of a sample that, as a whole, favours compounds with a hit. Of some 83,000 tested, about 20% had one in any assay.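 Assay: single dose, 48 h. Readout: percent growth (0 = no net growth; negative = cell death). Active: <10.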 A number with no mark means an inactive call. Active and inactive are the calls of the source.
# How the values were obtained:
# Assay in all cases: NCI-60 one-dose screen, 48 h (100 = growth as untreated, 0 = no growth, -100 = all killed)
# Settings in all cases: 10 µM
# NCI-H23 lung = tested on: NCI-H23 lung
# NCI-H522 lung = tested on: NCI-H522 lung
# MDA-MB-231 breast = tested on: MDA-MB-231 breast
# M14 melanoma = tested on: M14 melanoma
# LOX IMVI melanoma = tested on: LOX IMVI melanoma
# CCRF-CEM leukemia = tested on: CCRF-CEM leukemia
# MOLT-4 leukemia = tested on: MOLT-4 leukemia
# SR leukemia = tested on: SR leukemia
# OVCAR-8 ovarian = tested on: OVCAR-8 ovarian
# OVCAR-5 ovarian = tested on: OVCAR-5 ovarian
# OVCAR-4 ovarian = tested on: OVCAR-4 ovarian
# SK-OV-3 ovarian = tested on: SK-OV-3 ovarian
# IGROV1 ovarian = tested on: IGROV1 ovarian
# HS 578T breast = tested on: HS 578T breast
# NCI/ADR-RES ovarian = tested on: NCI/ADR-RES ovarian
# T-47D breast = tested on: T-47D breast
# SW-620 colon = tested on: SW-620 colon
# MCF7 breast = tested on: MCF7 breast
# HCT-116 colon = tested on: HCT-116 colon
# SK-MEL-5 melanoma = tested on: SK-MEL-5 melanoma
Structure (SMILES),growth (NCI-H23 lung),growth (NCI-H522 lung),growth (MDA-MB-231 breast),growth (M14 melanoma),growth (LOX IMVI melanoma),growth (CCRF-CEM leukemia),growth (MOLT-4 leukemia),growth (SR leukemia),growth (OVCAR-8 ovarian),growth (OVCAR-5 ovarian),growth (OVCAR-4 ovarian),growth (SK-OV-3 ovarian),growth (IGROV1 ovarian),growth (HS 578T breast),growth (NCI/ADR-RES ovarian),growth (T-47D breast),growth (SW-620 colon),growth (MCF7 breast),growth (HCT-116 colon),growth (SK-MEL-5 melanoma)
COc1cc2c(O[C@@H]3OC[C@H](OC(C)=O)[C@H](OC(C)=O)[C@H]3O)c3c(c(-c4ccc5c(c4)OCO5)c2cc1OC)C(=O)OC3,46.3%,4.7% (active),13.7%,-17.9% (active),-53.7% (active),20.1%,13.7%,2.16% (active),24.3%,73%,51.4%,23.8%,47.9%,60.3%,37.7%,-2.78% (active),14.1%,36.9%,9.2% (active),–
NC1CCc2cc(O)c(O)cc2C1 (centres undefined),91.8%,92.3%,101%,83.5%,70.9%,48%,66%,-24.1% (active),101%,91.4%,98.7%,104%,97.9%,100%,85.6%,88.9%,93.1%,63.6%,58.1%,87.4%
CC(=O)O[C@@H]1C[C@H]2O[C@@H]3C=C(C)CC[C@]3(C)[C@]1(C)[C@]21CO1,7.96% (active),2.05% (active),4.27% (active),-45.9% (active),-41.5% (active),-3.18% (active),-9.55% (active),0.874% (active),8.44% (active),84.3%,-1.86% (active),18.1%,22.8%,22.7%,14.6%,-2.72% (active),7.09% (active),3.89% (active),0.731% (active),-50.9% (active)
CC1=C2C(=C[C@@](C)(COS(C)(=O)=O)[C@@H]2O)C(=O)[C@](C)(O)C12CC2,-18.5% (active),-6.78% (active),8.84% (active),-8.82% (active),-3.47% (active),11%,10.4%,2.86% (active),12.5%,1.82% (active),-0.135% (active),-13.9% (active),8.2% (active),-9.58% (active),0.993% (active),-0.976% (active),11.7%,3.13% (active),4.67% (active),-18% (active)
C[C@@H]1CCC/C=C/[C@H]2C[C@@H](O)C[C@@H]2[C@@H](O)/C=C/C(=O)O1,5.85% (active),-26.3% (active),-62.2% (active),6.74% (active),-70% (active),12.3%,1.42% (active),1.7% (active),3.04% (active),30.5%,22.1%,8.48% (active),5.5% (active),42%,9.17% (active),7.4% (active),10.3%,10.8%,-1.47% (active),-92.8% (active)
CC1=C(CCC=NNC(N)=O)C2=C(C)C3(CC3)[C@@](C)(O)C(=O)C2=C1,-35.2% (active),-62% (active),-5% (active),-84.4% (active),-31.9% (active),26.6%,47.2%,29.9%,-36.1% (active),-6.93% (active),-33.3% (active),-52.1% (active),-17.8% (active),-23.6% (active),-18.1% (active),-9.73% (active),55.4%,6.29% (active),1.32% (active),-80.6% (active)
N#Cc1c(-n2c(Br)c(Br)c3cc(Br)ccc32)[nH]c2c(Br)cc(Br)cc12,-36.4% (active),-14.8% (active),-2.11% (active),-32.4% (active),-25.2% (active),13.2%,2.02% (active),0.987% (active),1.23% (active),33%,20.4%,-44.3% (active),25.4%,-6.84% (active),-2.1% (active),-13% (active),4.15% (active),-13.6% (active),-66.1% (active),-76.8% (active)
CC1=C(CN(O)C(N)=O)C2=C(C)C3(CC3)[C@](C)(O)C(=O)C2=C1,10.7%,-7.03% (active),12.4%,-55.4% (active),56%,1.19% (active),76.2%,-4.72% (active),6.82% (active),10.3%,13.7%,14.7%,29%,33.7%,15.9%,6.89% (active),8.93% (active),3.76% (active),7.48% (active),85.8%
